High-throughput results deposited in PubChem by National Center for Advancing Translational Sciences (NCATS).
Cruzain inh noDet – cruzain (T. cruzi) inhibition without detergent; 200,000 compounds, 2.3% hits; Potency, µM, most hits filed as inhibitors; purified cruzain, Z-FR-AMC fluorescence, no detergent; also: nearly all actives have a fitted effect of over 40% in size
Target sequence (P25779 123-467 limits assumed): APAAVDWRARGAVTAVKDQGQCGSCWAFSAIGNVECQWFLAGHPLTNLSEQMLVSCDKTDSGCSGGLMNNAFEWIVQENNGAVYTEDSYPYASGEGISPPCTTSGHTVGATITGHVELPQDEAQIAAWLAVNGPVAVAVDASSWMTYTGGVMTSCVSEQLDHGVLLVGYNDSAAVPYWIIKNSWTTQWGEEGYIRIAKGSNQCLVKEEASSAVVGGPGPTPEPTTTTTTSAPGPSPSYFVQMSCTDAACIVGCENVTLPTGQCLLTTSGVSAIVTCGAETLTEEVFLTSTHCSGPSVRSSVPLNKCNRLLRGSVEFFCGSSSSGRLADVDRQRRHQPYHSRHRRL
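Detergent-free condition (0.00005% Triton X-100) in acetate buffer pH 5.5 with DTT. 1.5 nM enzyme and compound were pre-mixed 15 min, then 2 uM Z-FR-AMC substrate added; reaction progress from fluorescence change between first and third reads (60 s).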
Cruzain inh Det – blocks cruzain activity in presence of Triton detergent. purified cruzain, Z-FR-AMC fluorescence, 0.01% Triton. Potency, µM, hits mostly inhibitors. 200,000 compounds, 0.43% hits. AID 1478; also: nearly all actives have a fitted effect of over 40% in size
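Steps: dispense cruzain (1.5 nM final) in acetate buffer pH 5.5 with DTT and 0.01% Triton X-100; pin-transfer compounds; incubate 15 min RT; add Z-FR-AMC (2 uM final); read fluorescence every 30 s, using the 60 s intensity change.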
Numbers stand for hits; n = inactive; u = inconclusive. Shown are actives, neighbours in structure and some others; about 2.6% of the full set was active somewhere. Calls follow the shape of the dose curve; as a rule, active = well fitted curve in the direction sought with a large enough effect; inconclusive = small, poorly fitted or top-dose-only effect, or another doubt; inactive = no such curve, though single readings can be large; an effect the other way counts as inactive or inconclusive.

SMILES	Cruzain inh noDet	Cruzain inh Det
O=S(=O)(c1ccccc1)N1CCN(c2nc(-c3cccs3)nc3ccccc23)CC1	16µM	n
Cc1ccc(-c2c3c(nc4sc(C(N)=O)c(N)c24)CCC3)cc1	n	n
Cc1ccc(Cl)cc1NC(=O)/C(C#N)=C/c1c(C)n(Cc2ccccc2)c2ccccc12	n	n
COc1ccc(/C=N/NC(=S)Nc2ccccc2)cc1COc1ccccc1F	12.6µM	n
Cn1ncc(Br)c1C(=O)N/N=C/c1cccc(OC2CSC2)c1	n	n
CCN(CC)S(=O)(=O)c1ccc(C(=O)OCC(=O)Nc2sc3c(c2C#N)CCCCC3)cc1	u	n
CC1=CC(C)(C)N(C(=O)CN2C(=O)c3ccccc3C2=O)c2ccc(C)cc21	n	n
COc1ccc(C2NCCc3c2[nH]c2ccccc32)cc1CSc1nc2ccccc2s1 (configuration not stated)	25.1µM	n
COc1ccc2nc(N/C(N)=N/C(=S)Nc3cccc(C)c3)nc(C)c2c1	u	n
Cc1cc(N2CCN(S(=O)(=O)c3ccccc3)CC2)c2ccccc2n1	n	n
Nc1nc2[nH]c(=O)[nH]c2c(=O)[nH]1	n	n
O=C1C(=O)N(C2CCN(C(=O)c3cccc(Cl)c3)CC2)CCN1Cc1ccc(F)cc1	n	n
Cc1ccc2nc(NC(=O)C3CCN(S(=O)(=O)c4cc([N+](=O)[O-])ccc4Cl)CC3)sc2c1	32µM	n
CN(C)S(=O)(=O)c1cccc(C(=O)N2CCc3ccccc32)c1	n	n
Cc1cc(-c2csc(NC(=O)c3cccc(S(=O)(=O)N(C)C)c3)n2)c(C)n1-c1ccccc1	7.9µM	n
CC1(C)C(=O)C(c2ccccc2)=C2CN3C(=O)N(CCc4ccccc4)C(=O)C3(Cc3ccc(F)cc3)C=C21 (configuration not stated)	u	n
CCOC(=O)c1c(-c2ccccc2)csc1NC(=O)c1cc(=O)c2ccc(C)cc2o1	n	n
CCN(CC)S(=O)(=O)c1ccc(N=Nc2c(C)[nH]n(C(N)=S)c2=O)cc1	n	n
CCOC(=O)c1ccccc1NC(=O)c1cc(S(=O)(=O)N2CCOCC2)ccc1F	u	n
Cc1c(CNC2CCCCC2)c(C(=O)O)c(C)n1Cc1ccc(Cl)cc1	n	n
CCOc1ccc(-n2c(=O)c3c(C)c(C)sc3n(CC(=O)Nc3ccc(CC)cc3)c2=O)cc1	n	n
Cc1ccc(Nc2nc(-c3sc(NC(=O)c4ccco4)nc3C)cs2)cc1	n	n
COc1ccccc1CNC(=O)CN1C(=O)CCc2cc(S(=O)(=O)N3CCCCC3)ccc21	n	n
Cc1ccccc1CNC(=O)Cc1ccc(NC(=O)N2CCCCc3ccccc32)cc1	n	n
COc1cc(-c2noc(-c3ccc(N(C)C)c([N+](=O)[O-])c3)n2)cc(OC)c1OC	25µM	n
SMILES	Cruzain inh noDet	Cruzain inh Det
O=C(CNC(=O)c1cccs1)OCC(=O)c1ccc2ccccc2c1	n	u
CSc1ccc(CCNc2ncnc3onc(-c4ccc(Cl)cc4)c23)cc1	n	n
OC(CNCCC1C=Nc2ccccc21)Cn1c2ccc(Cl)cc2c2cc(Cl)ccc21 (configuration not stated)	6.3µM	n
Cc1ccc(C)n1NC(=O)c1ccc(Cl)cc1Cl	13µM	n
CCCSc1nc2c(cnn2-c2ccc(F)cc2)c(=O)[nH]1	n	n
N#Cc1c(-c2cccs2)cc(-c2cccnc2)nc1N	n	n
CC(=O)Nc1cccc(-c2csc(Nc3ccc(C)cn3)n2)c1	n	n
COc1cc2c(cc1OC)C(c1ccc(F)cc1)N(c1cccc(C#N)c1)C(=O)C2 (configuration not stated)	n	n
Cc1cn(C2OC(COC(=O)c3ccccc3)C(OC(=O)c3ccccc3)C2OC(=O)c2ccccc2)c(=O)[nH]c1=O (configuration not stated)	u	n
Cc1cc(-c2csc(NC(=O)c3cc4ccccc4o3)n2)c(C)n1C	16µM	n
CC1CCc2c(sc(NC(=O)COc3ccccc3C(C)(C)C)c2C#N)C1 (configuration not stated)	n	n
CCOc1ccccc1N=C1SC(CC(=O)Nc2ccc(OC)cc2OC)C(=O)N1CCC1=CCCCC1 (configuration not stated)	u	n
COc1cc(NC(=O)C2CCN(S(=O)(=O)c3c(C)noc3/C=C/c3cccs3)CC2)cc(OC)c1	16µM	n
CC(/C=C1\SC(=S)N(NC(=O)c2ccc(C)cc2)C1=O)=C\c1ccccc1	32µM	n
CC(C)Oc1ccc(C(=O)N2CCN(c3nc4c(F)cc(F)cc4s3)CC2)cc1	n	n
O=C(Nc1ccc(N2CCCC2)c(Cl)c1)c1cccc(-c2cc3ccccc3oc2=O)c1	3.98µM	n
COc1ccc(/C=C/C(=O)c2ccc(Cl)cc2)c(OC)c1	n	n
CCc1cccc(NC(=O)Cn2c(=O)n(CCCCCC(=O)NCc3ccc(F)cc3)c(=O)c3sccc32)c1	n	n
COc1ccc(C(=O)Nc2oc(-c3ccccc3)c(-c3ccccc3)c2C#N)cc1	32µM	n
Cc1cc(C)n(-c2nc(C)nc(NCc3ccccc3)n2)n1	n	n
COc1cc(/C=C(\C#N)c2nc3ccccc3[nH]2)cc(Br)c1OCc1ccccc1	u	n
Cc1cc(NC(=O)CS(=O)(=O)c2cn(Cc3ccccc3Cl)c3ccccc23)no1	25µM	n
O=C(Cn1ncc2c3ccccc3n(Cc3cccc(Cl)c3)c2c1=O)NC1CCCCCC1	u	n
CC(C)c1ccc(NC(=O)Cn2c(=O)n(Cc3nc(-c4ccccc4)no3)c(=O)c3cc4c(cc32)OCO4)cc1	13µM	n
CN(c1ccccc1C(=O)O)S(=O)(=O)c1ccc2[nH]c(=O)oc2c1	n	n
SMILES	Cruzain inh noDet	Cruzain inh Det
Nc1nc2ccccc2nc1N	20µM	n
Cc1nc2c(C(=O)NCc3ccc4c(c3)OCO4)cnn2c(C)c1Cc1ccc(F)cc1Cl	15.8µM	n
O=C(NCc1ccc2[nH]c3c(c2c1)CCCC3)c1ccc(S(=O)(=O)N2CCCCC2)cc1	u	n
COc1cc(CNC(=O)c2ccc3nc(Cc4ccccc4)oc3c2)cc(OC)c1OC	u	n
Nc1cc(C(=O)O)ccc1Nc1ccccc1	n	n
COc1ccc(-c2cc(-c3ccccc3)nc(SCC(=O)Nc3ccccc3C)c2C#N)cc1	n	n
COc1ccc(NC(=O)c2nnn(-c3ccc(C(C)C)cc3)c2C)c(OC)c1	n	n
C[C@@H](C(=O)Nc1ccc2ccccc2c1)[C@@H]1C[C@@]1(C)[C@@H](NS(=O)(=O)c1ccc(-c2ccccc2)cc1)c1ccccc1	3.2µM	n
CN(C)c1ncc2nc(-c3ccccc3)c(=O)n(C[C@H]3CCCO3)c2n1	n	n
CCNc1sc(C(=O)c2cccs2)c(N)c1C#N	n	n
CCC1CN(C(=O)Nc2cc(Cl)c(OC)cc2OC)c2ccccc2O1 (configuration not stated)	n	n
CCOC(=O)c1noc2ncnc(Nc3ccc(F)cc3F)c12	n	n
